In the supplement of paper PMC6897291:

Assays:
[1] = system: U-2932; assay: growth inhibition by drug alone (1 - RLU/untreated control) (fraction); higher = stronger inhibition; settings: 177Lu-lilotomab satetraxetan 0 ug/ml
Procedure, shortened: (§1)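 RIVA or U-2932 cells, untreated or pretreated 18 h with a radiolabelled anti-CD37 antibody conjugate (~600 MBq/mg; 0.5 µg/ml RIVA, 1 µg/ml U-2932), were washed and seeded at 3,000 cells/well on plates pre-printed with the Selleck Cambridge Cancer Compound library. Doses were 10/100 nM (RIVA) or 10/1,000 nM (U-2932). RealTime-Glo luminescence was read daily from day 3 after 1 h at 37°C. Growth inhibition is 1 − RLU/mean of 48 untreated no-drug wells per plate.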

[2] = system: RIVA; assay: as above; settings: 177Lu-lilotomab satetraxetan 0 ug/ml
Procedure, shortened: as §1

[3] = system: U-2932; assay: growth inhibition by drug plus 177Lu-lilotomab satetraxetan (1 - RLU/untreated control) (fraction); higher = stronger inhibition; settings: 177Lu-lilotomab satetraxetan 1 ug/ml
Procedure, shortened: as §1

[4] = system: RIVA; assay: as above; settings: 177Lu-lilotomab satetraxetan 0.5 ug/ml
Procedure, shortened: as §1

| Structure (SMILES) | growth inhibition by drug alone ([1]; 10 nM, time (day): 3) | growth inhibition by drug alone ([1]; 10 nM, time (day): 4) | growth inhibition by drug alone ([1]; 10 nM, time (day): 5) | growth inhibition by drug alone ([1]; 10 nM, time (day): 6) | growth inhibition by drug alone ([1]; 1000 nM, time (day): 3) | growth inhibition by drug alone ([1]; 1000 nM, time (day): 4) | growth inhibition by drug alone ([1]; 1000 nM, time (day): 5) | growth inhibition by drug alone ([1]; 1000 nM, time (day): 6) | growth inhibition by drug alone ([2]; 10 nM, time (day): 3) | growth inhibition by drug alone ([2]; 10 nM, time (day): 4) | growth inhibition by drug alone ([2]; 10 nM, time (day): 5) | growth inhibition by drug alone ([2]; 10 nM, time (day): 6) | growth inhibition by drug alone ([2]; 100 nM, time (day): 3) | growth inhibition by drug alone ([2]; 100 nM, time (day): 4) | growth inhibition by drug alone ([2]; 100 nM, time (day): 5) | growth inhibition by drug alone ([2]; 100 nM, time (day): 6) | growth inhibition by drug plus 177Lu-lilotomab satetraxetan ([3]; 10 nM, time (day): 3) | growth inhibition by drug plus 177Lu-lilotomab satetraxetan ([3]; 10 nM, time (day): 4) | growth inhibition by drug plus 177Lu-lilotomab satetraxetan ([3]; 10 nM, time (day): 5) | growth inhibition by drug plus 177Lu-lilotomab satetraxetan ([3]; 10 nM, time (day): 6) | growth inhibition by drug plus 177Lu-lilotomab satetraxetan ([3]; 1000 nM, time (day): 3) | growth inhibition by drug plus 177Lu-lilotomab satetraxetan ([3]; 1000 nM, time (day): 4) | growth inhibition by drug plus 177Lu-lilotomab satetraxetan ([3]; 1000 nM, time (day): 5) | growth inhibition by drug plus 177Lu-lilotomab satetraxetan ([3]; 1000 nM, time (day): 6) | growth inhibition by drug plus 177Lu-lilotomab satetraxetan ([4]; 10 nM, time (day): 3) | growth inhibition by drug plus 177Lu-lilotomab satetraxetan ([4]; 10 nM, time (day): 4) | growth inhibition by drug plus 177Lu-lilotomab satetraxetan ([4]; 10 nM, time (day): 5) | growth inhibition by drug plus 177Lu-lilotomab satetraxetan ([4]; 10 nM, time (day): 6) | growth inhibition by drug plus 177Lu-lilotomab satetraxetan ([4]; 100 nM, time (day): 3) | growth inhibition by drug plus 177Lu-lilotomab satetraxetan ([4]; 100 nM, time (day): 4) | growth inhibition by drug plus 177Lu-lilotomab satetraxetan ([4]; 100 nM, time (day): 5) | growth inhibition by drug plus 177Lu-lilotomab satetraxetan ([4]; 100 nM, time (day): 6) |
| --- | --- | --- | --- | --- | --- | --- | --- | --- | --- | --- | --- | --- | --- | --- | --- | --- | --- | --- | --- | --- | --- | --- | --- | --- | --- | --- | --- | --- | --- | --- | --- | --- |
| COc1cc2c(NC3CCN(C)CC3)nc(N3CCCN(C)CC3)nc2cc1OCCCN(C)C | 0.0324 | -0.0188 | -0.094 | -0.326 | -0.0483 | -0.0744 | -0.125 | -0.235 | -0.117 | -0.195 | -0.474 | -0.819 | -0.568 | -0.503 | -0.528 | -0.706 | -0.0493 | -0.0119 | 0.0125 | 0.00172 | -0.0195 | -0.0136 | 0.00791 | 0.0785 | 0.365 | 0.464 | 0.475 | 0.499 | 0.316 | 0.452 | 0.453 | 0.469 |
| N#Cc1ccc(COC[C@H]2O[C@@H](n3c(NCc4ccc(Cl)c(Cl)c4)nc4c(N)ncnc43)[C@H](O)[C@@H]2O)cc1 | 0.115 | 0.0829 | -0.00792 | -0.0103 | 0.0695 | 0.0449 | -0.0886 | -0.0586 | -0.00484 | -0.0139 | -0.22 | -0.465 | -0.367 | -0.326 | -0.323 | -0.395 | -0.0128 | 0.0586 | 0.0723 | 0.037 | 0.12 | 0.128 | 0.109 | 0.165 | 0.498 | 0.574 | 0.59 | 0.586 | 0.472 | 0.543 | 0.557 | 0.551 |
| C[C@@H]1C[C@H]2[C@@H]3CCC4=CC(=O)C=C[C@]4(C)[C@@]3(F)[C@@H](O)C[C@]2(C)[C@@]1(O)C(=O)CO [Dexamethasone] | 0.345 | 0.301 | 0.236 | 0.236 | 0.466 | 0.472 | 0.362 | 0.306 | 0.0365 | 0.0468 | -0.018 | -0.23 | -0.0879 | -0.051 | -0.149 | -0.312 | 0.277 | 0.301 | 0.26 | 0.353 | 0.422 | 0.466 | 0.406 | 0.431 | – | – | – | – | – | – | – | – |
| C=C1/C(=C\C=C2/CCC[C@]3(C)[C@@H]([C@H](C)/C=C/[C@H](C)C(C)C)CC[C@@H]23)C[C@@H](O)C[C@@H]1O [Doxercalciferol (Hectorol)] | 0.174 | 0.125 | 0.0899 | 0.0598 | 0.106 | 0.132 | 0.147 | 0.128 | 0.187 | 0.183 | 0.177 | 0.0541 | 0.0648 | 0.127 | 0.103 | 0.0636 | 0.15 | 0.183 | 0.229 | 0.36 | 0.0716 | 0.176 | 0.182 | 0.287 | 0.484 | 0.601 | 0.615 | 0.639 | 0.47 | 0.55 | 0.563 | 0.571 |
| Cc1csc(-c2nnc(Nc3ccc(Oc4ncccc4-c4ccnc(N)n4)cc3)c3ccccc23)c1 | 0.0562 | -0.00651 | 0.0489 | 0.269 | 0.102 | 0.112 | 0.103 | 0.252 | 0.0279 | -0.0253 | 0.0704 | 0.206 | -0.211 | -0.208 | -0.145 | -0.0126 | 0.0788 | 0.121 | 0.207 | 0.449 | 0.271 | 0.306 | 0.344 | 0.538 | 0.482 | 0.52 | 0.572 | 0.659 | 0.496 | 0.552 | 0.581 | 0.676 |
| Cc1ccc(NC(=O)c2cccc(C(C)(C)C#N)c2)cc1Nc1ccc2ncn(C)c(=O)c2c1 | 0.0487 | 0.00122 | -0.0179 | -0.0294 | 0.157 | 0.159 | 0.087 | 0.137 | -0.0415 | -0.0437 | -0.0355 | -0.0473 | -0.346 | -0.245 | -0.279 | -0.339 | 0.00759 | 0.0624 | 0.11 | 0.17 | 0.173 | 0.189 | 0.164 | 0.263 | 0.556 | 0.622 | 0.643 | 0.651 | 0.432 | 0.547 | 0.564 | 0.563 |
| O=C(Cc1ccc(-c2ccc(OCCN3CCOCC3)cc2)cn1)NCc1ccccc1 | 0.144 | 0.134 | 0.0891 | 0.0449 | 0.964 | 0.971 | 0.975 | 0.978 | 0.0653 | 0.0193 | -0.0159 | -0.201 | 0.766 | 0.708 | 0.676 | 0.605 | 0.0847 | 0.112 | 0.111 | 0.18 | 0.968 | 0.977 | 0.981 | 0.983 | 0.466 | 0.544 | 0.565 | 0.575 | 0.833 | 0.839 | 0.863 | 0.881 |
